{"source": "PubChem BioAssay (Tox21)", "note": "Records with an inconclusive call do not appear. Unmarked numbers belong to inactive results. Calls of active or inactive are those of the source. Calls come from the whole dose curve; as a rule, active = well fitted cell-killing curve with a large enough effect in the repeat runs; inconclusive = weak or mixed curves, or effect the other way; inactive = no such curve, though single readings can be large or run the other way. % is set by controls: 0 for no effect and ±100 for the full control effect; potency is the fitted concentration of half-maximal effect.", "data": [{"test": "qHTS assay to identify small molecule antagonists of the thyroid receptor (TR) signaling pathway - cell viability counter screen (AID 743064); note: nearly all actives have a fitted effect of over 50% in size", "settings": "GH3.TRE-Luc viability, CellTiter-Fluor, 24 h; series mostly up to 70.3 µM; activity change, negative = cytotoxic: at the top concentration", "source_text": "National Center for Advancing Translational Sciences [NCATS]\nNIH Chemical Genomics Center [NCGC]\nU.S. Environmental Protection Agency [EPA]\nNational Institutes of Environmental Health Sciences [NIEHS]\nNational Toxicology Program [NTP]\nU.S. Food and Drug Administration [FDA]\nThyroid receptor (TR), a nuclear hormone receptor, plays an important role in development, proliferation, differentiation, metabolism, brain function, and cardiovascular system. […] To profile the Tox21 10K compound library in TR signaling, a cell-based GH3-TRE-Luc assay (GH3.TRE-Luc cell line, developed by the laboratory of Dr. Albertinka J. Murk, Wageningen University) was used to measure the inhibition of TR. GH3 (rat pituitary tumor) cells stably expressing a TR activity sensor consisting of two TR response elements and a luciferase reporter gene. The cytotoxicity of the Tox21 compound library against the GH3.TRE-Luc cell line was tested in parallel by measuring the cell viability using CellTiter-Fluor assay (Promega, Madison, WI) in the same wells.\nTox21 Assay Protocol Summary:\nGH3.TRE-Luc cells were dispensed at 1500 cells/4 uL/well into 1536-well white solid bottom plates using a Multidrop Combi dispenser (Thermo Fisher Scientific Inc., Waltham, MA). After the assay plates were incubated at 37 C for 4 hours, 23 nL of library compound or DMSO controls was transferred to the assay plates by a pintool station (Kalypsys, San Diego, CA), followed by addition of 1 ul of T3 (1 nM, final concentration in the wells) to stimulate TR transactivation. The assay plates were incubated at 37 C for 23.5 h, and then 1 uL of CellTiter-Fluor reagent (Promega, Madision, WI) of measuring cytotoxicity was added to each well using a Bioraptr Flying Reagent Dispenser (FRD) workstation (Beckman Coulter, Indianapolis, IN, USA). The plates were incubated at 37C and 5% CO2 for additional 30 min, and fluorescence intensity was measured by a ViewLux plate reader (PerkinElmer, Shelton, CT).", "values": [{"smiles": "CCC(C)(C)C1CCC(OC)CC1", "note": "(stereo not given)", "activity change, negative = cytotoxic": "16%"}, {"smiles": "CCO[Si](CCCN=C=O)(OCC)OCC", "activity change, negative = cytotoxic": "6.95%"}, {"smiles": "CCN1CCN(c2cc3c(cc2F)c(=O)c(C(=O)O)cn3C2CC2)CC1", "activity change, negative = cytotoxic": "1.67%"}, {"smiles": "C=CCSCC1Nc2cc(Cl)c(S(N)(=O)=O)cc2S(=O)(=O)N1", "note": "(stereo not given)", "activity change, negative = cytotoxic": "-4.45%"}, {"smiles": "C=CCOc1nc(OCC=C)nc(OCC=C)n1", "activity change, negative = cytotoxic": "-2.22%"}, {"smiles": "CCc1cc(S(=O)(=O)O)c2cc(C(C)C)cccc1-2", "activity change, negative = cytotoxic": "14.3%"}, {"smiles": "C/C=C1\\C(=O)C[C@H]2[C@@H]3CCC4=CC(=O)CC[C@]4(C)[C@H]3CC[C@]12C", "activity change, negative = cytotoxic": "-4.84%"}, {"smiles": "C=C(C)[C@H]1CC=C(C)CC1", "activity change, negative = cytotoxic": "-8.4%"}, {"smiles": "CC1=CC(=O)CCC1", "activity change, negative = cytotoxic": "10.4%"}, {"smiles": "OC[C@H]1O[C@@H]2O[C@H]3[C@H](O)[C@@H](O)[C@@H](O[C@H]4[C@H](O)[C@@H](O)[C@@H](O[C@H]5[C@H](O)[C@@H](O)[C@@H](O[C@H]6[C@H](O)[C@@H](O)[C@@H](O[C@H]7[C@H](O)[C@@H](O)[C@@H](O[C@H]8[C@H](O)[C@@H](O)[C@@H](O[C@H]9[C@H](O)[C@@H](O)[C@@H](O[C@H]1[C@H](O)[C@H]2O)O[C@@H]9CO)O[C@@H]8CO)O[C@@H]7CO)O[C@@H]6CO)O[C@@H]5CO)O[C@@H]4CO)O[C@@H]3CO", "activity change, negative = cytotoxic": "-0.767% [at 32.5 µM]"}, {"smiles": "CCCCNc1ccccc1", "activity change, negative = cytotoxic": "20.7%"}, {"smiles": "COc1nc(C)nc(N)n1", "activity change, negative = cytotoxic": "3.79%"}, {"smiles": "CCO[Si](C)(OCC)OCC", "activity change, negative = cytotoxic": "13.4%"}, {"smiles": "CCN1CCCC(OC(=O)C(c2ccccc2)c2ccccc2)C1", "note": "(stereo not given)", "Potency": "12.7 µM (active)"}, {"smiles": "Nc1cc(N)cc(C(=O)O)c1", "activity change, negative = cytotoxic": "9.3%"}, {"smiles": "CNc1ncnc2nc[nH]c12", "activity change, negative = cytotoxic": "0.575% [at 95 µM]"}, {"smiles": "CN(C)N=Nc1ccccc1", "activity change, negative = cytotoxic": "-2.73%"}, {"smiles": "CC(C)c1ccc2oc3nc(N)c(C(=O)O)cc3c(=O)c2c1", "activity change, negative = cytotoxic": "-2.63%"}, {"smiles": "CCC(=O)Nc1cccc(N)c1", "activity change, negative = cytotoxic": "12.5%"}, {"smiles": "COc1ccc(N=[N+]([O-])c2ccc(OC)cc2)cc1", "activity change, negative = cytotoxic": "-0.42%"}, {"smiles": "C#CC(O)C(CC)CCCC", "note": "(stereo not given)", "activity change, negative = cytotoxic": "-0.82%"}, {"smiles": "Nc1cc(C(Cl)=C(Cl)Cl)c(S(N)(=O)=O)cc1S(N)(=O)=O", "Potency": "inactive"}, {"smiles": "N#CC1(O)CCCCC1", "activity change, negative = cytotoxic": "-1.04% [at 95 µM]"}, {"smiles": "C=CC(=O)OCCCCCC", "activity change, negative = cytotoxic": "7.03%"}, {"smiles": "OCc1ccccn1", "activity change, negative = cytotoxic": "14.2%"}, {"smiles": "CN(C)C(=O)C(CCN1CCC(O)(c2ccc(Cl)cc2)CC1)(c1ccccc1)c1ccccc1", "Potency": "8.41 µM (active)"}, {"smiles": "c1ccc(CCCc2ccccn2)cc1", "activity change, negative = cytotoxic": "3.98%"}, {"smiles": "c1ccc(SCCSc2ccccc2)cc1", "activity change, negative = cytotoxic": "10.4%"}, {"smiles": "NS(=O)(=O)c1cc(C2(O)NC(=O)c3ccccc32)ccc1Cl", "note": "(stereo not given)", "activity change, negative = cytotoxic": "-2.38% [at 32.5 µM]"}, {"smiles": "CC(C)COC(=O)c1ccccc1O", "activity change, negative = cytotoxic": "16.4%"}, {"smiles": "O=S(=O)(c1cccc2cnccc12)N1CCCNCC1", "activity change, negative = cytotoxic": "-1.57%"}, {"smiles": "COc1cc(C(=O)N2CCOCC2)cc(OC)c1OC", "Potency": "inactive"}, {"smiles": "CCC(C)OC(=O)N1CCCCC1CCO", "note": "(stereo not given)", "activity change, negative = cytotoxic": "5.03%"}, {"smiles": "CCOC(=O)Cn1c(=O)sc2cccc(Cl)c21", "activity change, negative = cytotoxic": "-1.77%"}, {"smiles": "CC1=CCC2C(C1)C2(C)C", "note": "(stereo not given)", "activity change, negative = cytotoxic": "-0.469%"}, {"smiles": "CC(=O)OC(C)(C)C", "activity change, negative = cytotoxic": "0.779%"}, {"smiles": "CC1(C)SC(C)(C)SC(C)(C)S1", "activity change, negative = cytotoxic": "1.92%"}, {"smiles": "CCN(CC)S(=O)(=O)c1ccc(C(=O)O)cc1", "activity change, negative = cytotoxic": "18.2%"}, {"smiles": "O=C(O)/C=C/c1ccc(/C=C/C(=O)O)cc1", "activity change, negative = cytotoxic": "-3.37%"}, {"smiles": "OCC(CO)(CO)COCC(CO)(CO)CO", "activity change, negative = cytotoxic": "4.61%"}]}]}
